L3MBTL1 block: inhibitors of human L3MBTL1 | AID 485360 | Potency, µM (titrated, usually from 57.1 µM), for inactives: at the highest dose activity, negative = inhibition, most hits filed as inhibitors | AlphaScreen L3MBTL1–H3K9me1 peptide binding | 0.66% of 230,000 active | Q9Y468; also: % is scaled to controls: 0 for no effect and ±100 for the full control effect; nearly all actives have a fitted effect of over 60% in size
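Displacement of a biotinylated histone H3(1-15) peptide monomethylated at Lys9 (75 nM) from L3MBTL1 (50 nM) was measured by AlphaScreen after a 30 min room-temperature compound incubation; cefsulodin titration served as intraplate control.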
G9a block: G9a (human) methyltransferase inhibition | Q96KQ7 | G9a H3K9 monomethylation, AlphaScreen, 2 h | Potency, µM (titrated, usually from 102 µM), for inactives: at the top dose activity, negative = inhibition, usual class: inhibitors | 8.8% of 350,000 active; also: % is scaled to controls: 0 for no effect and ±100 for the full control effect; nearly all actives have a fitted effect of over 75% in size
Target sequence (Q96KQ7 913-1193 limits assumed): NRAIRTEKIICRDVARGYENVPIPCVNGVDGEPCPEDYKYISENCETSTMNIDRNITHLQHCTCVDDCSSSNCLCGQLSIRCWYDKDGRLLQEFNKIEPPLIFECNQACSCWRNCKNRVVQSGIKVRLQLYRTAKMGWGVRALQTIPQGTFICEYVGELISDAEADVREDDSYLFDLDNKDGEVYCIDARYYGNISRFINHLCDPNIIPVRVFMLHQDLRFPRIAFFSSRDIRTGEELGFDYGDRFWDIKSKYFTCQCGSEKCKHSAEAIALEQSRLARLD
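AlphaScreen detection with an anti-monomethyl H3K9 antibody quantified product after a 2 h room-temperature reaction containing 500 nM biotinylated H3K9 peptide, 20 µM SAM and 20 nM enzyme, which had been preincubated 15 min with compound.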
GLS inh: inhibitors of human glutaminase (GLS); GLS enzymatic activity, qHTS titration; 0.21% of 410,000 active; Potency, µM (doses to about 45.5 µM), for inactives: at the top dose activity change, negative = inhibition, usual class: inhibitors; also: % is scaled to controls: 0 for no effect and ±100 for the full control effect
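Enzyme dispensed in phosphate buffer (45 mM, pH 8.2, 0.02% Tween-20), compounds pinned in, then 1 mM L-glutamine solution and the glutamate oxidase–HRP–Amplex Red mix added; fluorescence read immediately and again after 30 min at room temperature.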
BAZ2B block: blocks human BAZ2B; Q9UIF8; AlphaScreen BAZ2B-H3K14Ac peptide displacement; Potency, µM (highest dose often 114 µM), without a hit: at the highest dose activity change, negative = inhibition, most hits filed as inhibitors; 4.4% of 360,000 active; also: % is scaled to controls: 0 for no effect and ±100 for the full control effect; nearly all actives have a fitted effect of over 60% in size
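Complex of BAZ2B and biotin-H3K14Ac (50 nM apiece) forms over 30 min at RT, then faces library compounds up to 110 uM for another 30 min; AlphaScreen beads added, 20 min dark incubation, luminescence read.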
JMJD2A Tudor: blocks the human JMJD2A Tudor domain | O75164 | AlphaScreen JMJD2A-Tudor / H3K4me3 peptide binding | Potency, µM (doses to about 114 µM), for inactives: top-dose activity change, negative = inhibition, most hits filed as inhibitors | 4.4% of 390,000 active; also: % is scaled to controls: 0 for no effect and ±100 for the full control effect; nearly all actives have a fitted effect of over 50% in size
HP1b binding inh: HP1-beta chromodomain-methylated histone interaction inhibition | AID 540317 | P83916 | AlphaScreen HP1-beta / biotin-H3K9me3 peptide binding | Potency, µM (top dose mostly 114 µM), without a hit: at the top dose activity change, negative = inhibition, actives largely listed as inhibitors | 0.56% of 390,000 active; also: nearly all actives have a fitted effect of over 70% in size
Target sequence (P83916 whole entry, looked up): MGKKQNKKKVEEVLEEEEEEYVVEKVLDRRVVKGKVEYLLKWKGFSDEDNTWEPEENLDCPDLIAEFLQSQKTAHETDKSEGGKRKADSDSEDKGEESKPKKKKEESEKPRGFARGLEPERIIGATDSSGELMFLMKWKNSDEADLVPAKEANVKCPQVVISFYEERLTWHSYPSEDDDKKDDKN
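HP1-beta protein (50 nM final) preincubated 30 min at room temperature with biotinylated H3(1-18)K9me3 peptide (50 nM) in PBS pH 7.4, 0.01% Tween-20, then compound added for 30 min. AlphaScreen streptavidin donor/nickel chelate acceptor beads (10 ug/mL final), 30 min dark, luminescence read.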
Starred values were filed as active, the others as inactive; u = inconclusive; x = no result given; [ ] = another dose, or the depositor's remark. Most compounds without a hit are left out; they make up all but 10% or so of the library. Calls follow the shape of the dose curve; as a rule, active = well fitted curve in the direction sought with a large enough effect; inconclusive = small, poorly fitted or top-dose-only effect, or another doubt; inactive = no such curve, though single readings can be large; an effect the other way counts as inactive or inconclusive. Potency is read from the fitted curve at half-maximal effect.

SMILES | L3MBTL1 block | G9a block | GLS inh | BAZ2B block | JMJD2A Tudor | HP1b binding inh
c1cc2c3c(cccc3c1)C(N1CCOCC1)=N2 | 1% | x | -8% | -2% | -14% | 2%
CCc1cc(CNC(=O)CC2C(=O)NCCN2Cc2c(F)cccc2Cl)on1 (stereo unspecified) | -4% | 11% | 1% | -19% | -9% | -4%
CN(C(=O)CN1C(=O)/C(=C/c2ccccc2F)SC1=S)C1CCS(=O)(=O)C1 (stereo unspecified) | x | 14% | -6% | 45µM* | -3% | 52%
COc1cccc(-c2nc3c(C#N)c[nH]n3c2NC2CCCCC2)c1 | x | u | -13% | -25% | -11% | 46%
COc1cc(CN2CCc3ccccc3C2)ccc1O | 0% | 14µM* | 22% | 50µM* | 20µM* | u
O=C(O)CCc1ccc(-c2cccs2)n1NC(=O)c1ccccc1Br | -9% | -14%[59 µM] | 14% | u | u | 12%
O=C(O)c1ccc2c(c1)C(=O)N([C@H](Cc1ccc(-c3ccccc3)cc1)C(=O)O)C2=O | 0% | -12%[12.7 µM] | x | -7% | -9% | x
COc1ccc(-n2c(CN3CCOCC3)nc3ccc([N+](=O)[O-])cc3c2=O)c(OC)c1 | x | 45µM* | -6% | -28% | -24% | 26%
COc1ccc(OC)c(N2Cc3ccccc3C2)c1 | -7% | 7.9µM* | -1% | 3% | u | 7%
COc1ccc(Br)cc1CNC(=O)C1CCCCN1S(=O)(=O)c1ccc(F)cc1 (stereo unspecified) | x | -3%[59 µM] | 0% | 1% | -30% | 21%
CCS(=O)(=O)N1CCN(C(C)CCc2ccccc2)CC1 (stereo unspecified) | 7% | u | 11% | u | 8.9µM* | u
CN(CC(=O)Nc1ccc(Cl)c(C(F)(F)F)c1)C(=O)Cn1cc([N+](=O)[O-])ccc1=O | -1% | 6.3µM* | -1% | -10% | -22% | 15%
CC(C)N1C/C(=C/c2cccnc2)C(=O)/C(=C/c2cccnc2)C1 | -8% | -10%[59 µM] | 0% | -31% | -4% | 47%
COc1cc(C(=O)NCC(c2ccc(N(C)C)cc2)N2CCCC2)cc(OC)c1OC (stereo unspecified) | x | -33%[59 µM] | 21% | -27% | -31% | 13%
COc1cc(OC)cc(C(=O)Nc2ccc3c(c2)N(C2CCCC2)C(=O)c2ccccc2S3)c1 | x | 0%[59 µM] | 6% | -6% | -15% | 19%
COc1ccc(Nc2cc(C(=O)NCc3ccccc3)c3ccccc3n2)cc1OC | x | 3%[59 µM] | 3% | x | -14% | 7%
NC(=O)C1CCN(c2nc(-c3ccccc3N)cs2)CC1 | -1% | u | 2% | u | -14% | 49%
CCCOc1ccc(CNC(=O)C(CC)n2nc(C)c3sc4ccccc4c3c2=O)cc1 (stereo unspecified) | x | -26%[59 µM] | 0% | -18% | -9% | 41%
O=[N+]([O-])c1ccc(/C=N/n2cn[nH]c2=S)cc1 | 4% | 7.9µM* | 1% | -32% | 7.1µM* | 22%
CC(Sc1nc2sc3c(c2c(=O)n1-c1ccccc1)CCCC3)C(=O)O (stereo unspecified) | 10% | x | -6% | -5% | 5% | 28%
O=C(c1ccccc1)N1CCN(c2ccc(NCc3ccc4c(c3)OCO4)cc2)CC1 | u | 5µM* | 84% | 35µM* | 50µM* | 45µM*
CCN(CC)CCN(C(=O)CCOc1ccccc1)c1nc2c(F)cc(F)cc2s1 | x | u | 1% | x | -9% | 34%
Cc1ccc(N2CCN(C(=O)N3CCCC3)CC2)cc1C | x | -21% | x | -2% | -16% | 16%
O=S(=O)(CCSc1nc2ccccc2s1)c1nc2ccccc2s1 | x | 7.1µM* | 17% | -1% | u | 56%
c1cc2c3c(cccc3c1)NC1(CCCCC1)N2 | x | 1.1µM* | -2% | -32% | -30% | -7%
SMILES | L3MBTL1 block | G9a block | GLS inh | BAZ2B block | JMJD2A Tudor | HP1b binding inh
c1ccc(-c2nc3nc4ccccc4nc3n2Cc2ccco2)cc1 | 10% | 16µM* | -6% | -9% | -24% | 10%
Cc1ccc2c(=O)cc(C(=O)NCc3ccccc3)oc2c1 | x | -15%[59 µM] | -3% | -25% | -17% | 4%
CCOc1ccc(N(C)c2ccc(/C=C3/SC(=S)NC3=O)cc2)cc1 | -22% | x | 17% | 50µM* | 3.5µM* | u
COc1ccc(S(=O)(=O)N2CCOCC2)cc1NC(=O)Cc1coc2cc(C)c(C)cc12 | x | 50µM* | -2% | -15% | -17% | 27%
CCCCOc1ccc(CN2CCC(O)CC2)cc1 | -5% | x | -1% | u | 2.8µM* | -29%
Cc1ccc(OCC(=O)N2CC3(C)CC2CC(C)(C)C3)cc1 (stereo unspecified) | u | -12%[59 µM] | -10% | 10% | 0% | 61%
C/C(=N\NC(=S)Nc1ccc(C)cc1)c1cccc(N)c1 | -14% | 45µM* | -8% | u | u | -25%
Cc1nc(N2CCCCCC2)c2ccccc2n1 | -3% | u | 6% | -2% | -2% | 21%
COc1ccc(CCNC(=O)c2ccc3c(c2)N(Cc2ccccc2C)C(=O)c2ccccc2S3)cc1OC | x | -2%[59 µM] | 1% | 13% | -28% | 53%
CCn1c2ccccc2c2n[nH]c(=S)nc21 | x | 7.9µM* | -15% | -24% | -19% | 8%
COc1ccc(Cn2nnnc2C(c2ccccc2)N2CCN(c3ccccc3)CC2)cc1 (stereo unspecified) | x | x | x | x | u | 7%
Cc1cccc(N2CCN(C(c3ccc(F)cc3)c3nnc(-c4ccccc4)o3)CC2)c1C (stereo unspecified) | x | u | -2% | 50µM* | u | 4%
CCN1CCN(C2=C(NS(=O)(=O)c3ccc(C)cc3)C(=O)c3ccccc3C2=O)CC1 | x | 40µM* | 8% | u | -35% | 6%
COc1ccc(-c2nc(SCC(=O)Nc3ccc4c(c3)OCCO4)c(-c3ccccc3)[nH]2)cc1 | x | -12%[59 µM] | -11% | -2% | -24% | 18%
CCCn1cnc2cc(NCc3ccccn3)ccc21 | -11% | 10µM* | 4% | 50µM* | 56µM* | 1%
COC(=O)c1cc2c(cc1N)OCCO2 | -3% | 56µM* | 23% | u | -22% | 21%

Bioassay records: PubChem, National Center for Advancing Translational Sciences (NCATS)
